Laboratory results taken from PubChem BioAssay AID504444 (National Center for Advancing Translational Sciences (NCATS), 2011).
The whole screen tested about 360,000 compounds, of which about 7,500 (2.1%) were called active. Where a call stands in place of a potency, no number is given. Not shown: some 20% with an inconclusive outcome. Calls follow the shape of the dose curve; as a rule, active = well fitted inhibition curve with a large enough effect; inconclusive = small, poorly fitted or top-dose-only effect, or effect the other way; inactive = flat fitted curve, though single readings scatter. The full list was thinned out, with actives kept by preference.

Assay: Nrf2 qHTS screen for inhibitors; also: nearly all actives have a fitted effect of over 60% in size
Details: A549 ARE-Fluc reporter, luciferase luminescence, 18-24 h; series mostly up to 46 µM
Outline: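 Reporter: ARE-Fluc in A549. Exposure: 18-24 h, 37 °C, 5% CO2, 5% FBS OPTI-MEM. Readouts: fluorescent cytotoxicity (CellTiter-Fluor), then luminescent Nrf2 signal after BugLite.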
Potency is read from the fitted curve at half-maximal effect.

Row | SMILES | Potency | activity change, negative = inhibition
1 | CCOc1ccc(N2C(=O)CC(N(CCc3ccc(OC)c(OC)c3)C(=S)Nc3ccccc3)C2=O)cc1 (stereo unspecified) | 23.1 µM (active) | 
2 | CC(C)Oc1ccc(CCC(=O)NNC(=S)NCc2ccccc2)cc1 | inactive | 
3 | CCOC(=O)N1CCN(C(=O)COc2ccc(Cl)cc2C)CC1 | inactive | 
4 | c1ccc(Cn2nnc3c(N4CCCCC4)ncnc32)cc1 | inactive | 
5 | Cc1ccc(C)c(Cn2c(C(=O)O)c(CNCc3cccs3)c3ccccc32)c1 | inactive | 
6 | OCCCNc1nc(-c2ccccc2)c2cc(Cl)ccc2n1 | inactive | 
7 | CC(=NNC(=O)c1ccncc1)c1ccc(Cl)c(Cl)c1 | inactive | 
8 | CC1Sc2ccc(S(=O)(=O)CCC(=O)NCc3ccccc3Cl)cc2NC1=O (stereo unspecified) | inactive | 
9 | Cc1cccc(C)c1NC(=O)COC(=O)c1c(C)nn(-c2ccccc2)c1C | inactive | 
10 | CC(C)(C)C(=O)Nc1ccc(C(=O)N/N=C/c2ccccc2OC(=O)c2ccc(Cl)cc2Cl)cc1 | 13 µM (active) | 
11 | CSCCC(NS(=O)(=O)c1ccc(C)cc1)C(=O)N(C)CC(=O)Nc1ccccc1Br (stereo unspecified) | inactive | 
12 | CC1=NN(c2ccccc2)C(=O)C1C(=O)c1ccc([N+](=O)[O-])cc1 (stereo unspecified) | 25.9 µM (active) | 
13 | O=C(c1ccc(C(F)(F)F)cc1)N1CCC(c2nc(-c3ccc(S(=O)(=O)N4CCCC4)cc3)no2)CC1 | 7.31 µM (active) | 
14 | Cc1ccc(NC(=O)c2oc3ccccc3c2NC(=O)Cc2cccs2)cc1 | inactive | 
15 | Cc1cc(C)cc(C(=O)NC(CC(N)=O)c2ccc(N3CCC(N4CCCCC4)CC3)c([N+](=O)[O-])c2)c1 (stereo unspecified) | inactive | 
16 | COc1ccc(C2=NC3(CCCCC3)N(CC(=O)Nc3ccc(C(C)C)cc3)C2=O)cc1 | inactive | 
17 | Cc1ccc(S(=O)(=O)c2c(COC(=O)c3cccc(Cl)c3)c(-c3ccccc3)nn2C)cc1 | inactive | 
18 | CC(=O)c1ccc(NC(=O)c2nc3nc(C)cc(C(F)F)n3n2)cc1 | inactive | 
19 | CCOc1cc(C2C(C(=O)OC)=C(C)NC3=C2C(=O)c2ccccc23)ccc1O (stereo unspecified) | inactive | 
20 | O=C(c1cccs1)c1cn(CCOc2ccc(Cl)cc2)c2ccccc12 | inactive | 
21 | COc1ccc(C(=O)NC2CC(C)(C)Cc3c2cnn3-c2ccccc2C)o1 (stereo unspecified) | inactive | 
22 | Cn1ccc(NC(=O)Nc2ccc(Cl)cc2)n1 | inactive | 
23 | NC(=S)NN=C1CCCC(C(F)(F)F)C1 (stereo unspecified) | inactive | 
24 | CC1Cc2ccccc2N1S(=O)(=O)c1cccc(C(=O)NCC(c2ccco2)N2CCCC2)c1 (stereo unspecified) | inactive | 

Row | SMILES | Potency | activity change, negative = inhibition
25 | Cc1cc(C)n(-c2c(F)c(F)c(COC(=O)c3ccccc3)c(F)c2F)n1 | inactive | 
26 | CC(Nc1ccc([N+](=O)[O-])cc1[N+](=O)[O-])c1ccccc1 (stereo unspecified) | inactive | 
27 | Cc1ccc(-n2c(SCC(=O)N3c4ccccc4Sc4ccccc43)nnc2-c2ccncc2)cc1 | inactive | 
28 | Cc1cccc(-n2ncc(C(=O)N3CCC(C)CC3)c2C2CCN(C(=O)OC(C)(C)C)CC2)c1 | inactive | 
29 | CN1CCN(C(=O)c2ccc(-c3ccc(Br)cc3)o2)CC1 | inactive | 
30 | CCOC(=O)C1=C(CN2CCCCCC2)NC(=O)NC1c1cccc([N+](=O)[O-])c1 (stereo unspecified) | inactive | 
31 | C=CC[n+]1c(-c2ccc(C)cc2)csc1NNC(=O)Nc1ccccc1 | 18.4 µM (active) | 
32 | Cc1ccccc1C(=O)Nc1sc2c(c1C(=O)N1CCC(C)CC1)CCCC2 | inactive | 
33 | C=CCCC(=O)N1C[C@H]2CON(C)[C@H]2C[C@H]1c1cccc(Nc2ccccc2)c1 | inactive | 
34 | COc1cccc(CNc2nc(C(F)(F)F)nc3ccccc23)c1 | 23.1 µM (active) | 
35 | COc1ccc2sc(-c3ccc(N(C)C)cc3)c(-c3ccc4cc[nH]c4c3)c2c1 | inactive | 
36 | Cc1cccc(C)c1NC(=O)COC(=O)c1ccccc1O | inactive | 
37 | COc1ccc(Cl)cc1NC(=O)COC(=O)c1ccc(Br)o1 | inactive | 
38 | O=C(c1cncc(Br)c1)N1CCN(c2ccc([N+](=O)[O-])cc2)CC1 | inactive | 
39 | COc1ccccc1CNC(=O)c1ccc(CS(=O)c2ccccc2Cl)o1 (stereo unspecified) | inactive | 
40 | O=c1[nH]cnc2c1c(-c1ccccc1)cn2-c1ccc(F)cc1 | 25.9 µM (active) | 
41 | CCN1CCN(c2cc(C)c3cc(NC(=O)c4cc(Cl)ccc4OC)ccc3n2)CC1 |  | 12% [at 9.27 µM] (inactive)
42 | COc1ccccc1-c1noc(-c2ccc(NCc3ccccc3)c([N+](=O)[O-])c2)n1 | inactive | 
43 | O=C(Nc1cccc(Cl)c1N1CCOCC1)c1cccnc1 | inactive | 
44 | COc1ccc(CCNC(=O)c2ccc(-n3c(C)cc4c3CCCC4)cc2)cc1OC | inactive | 
45 | COc1ccc(NC(=O)C2CCCN(S(=O)(=O)c3cccc4cccnc34)C2)cc1OC (stereo unspecified) | inactive | 
46 | CC(=O)c1c(C)[nH]c(C(=O)OCC(=O)Nc2cc(S(=O)(=O)N3CCCCC3)ccc2C)c1C | inactive | 
47 | CC(=O)c1c(C)[nH]c(C(=O)OCC(=O)Nc2sc3c(c2C#N)CCCC3)c1C | 18.4 µM (active) | 
48 | Cc1cc(C(=O)OCC(=O)Nc2nnc(C(C)C)s2)c2ccccc2n1 | inactive | 

Row | SMILES | Potency | activity change, negative = inhibition
49 | COc1cccc(OC2=NS(=O)(=O)c3ccccc32)c1 |  | 1.62% [at 65.3 µM] (inactive)
50 | Cc1cc2c(s1)c1cnn(Cc3c(F)cccc3Cl)c(=O)c1n2C | inactive | 
51 | CC(=O)c1cccc(NC(=O)COc2ccc(S(=O)(=O)N3CCOCC3)cc2)c1 | inactive | 
52 | Fc1ccc2[nH]c3c(N4CCN(Cc5ccc6c(c5)OCO6)CC4)ncnc3c2c1 | 10.3 µM (active) | 
53 | COc1ccc(CC(=O)Nc2ccc3c(c2)CCC3)cc1S(=O)(=O)N1CCOCC1 | inactive | 
54 | CCCN(CC(=O)Nc1ccccc1C)C(=O)c1cc(=O)[nH]c2ccccc12 | inactive | 
55 | C=CCNC(=O)c1cc2nc(C3CC3)cc(C(F)F)n2n1 | inactive | 
56 | O=C(NCC1(N2CCCCC2)CCCCC1)c1cccc(S(=O)(=O)Nc2ccccc2Cl)c1 | inactive | 
57 | CNC(=O)c1sc(Nc2ccc(OCc3ccccc3)cc2)nc1C | 20.6 µM (active) | 
58 | Cc1nn(-c2ccc(N3CCCCC3)nn2)c(C)c1CCC(=O)NCc1ccc(F)cc1 | inactive | 
59 | COc1cc2c(C(=O)O)c(C)n(C)c2c2ccccc12 | inactive | 
60 | O=S(=O)(Nc1ccc2nc(N3CCOCC3)sc2c1)c1ccccc1 | inactive | 
61 | O=C(O)c1ccc(Cn2c(SCc3ccc(F)cc3)nc3ccncc32)cc1 | inactive | 
62 | COc1cc(/C=N/NC(=O)c2ccccc2)ccc1OS(=O)(=O)c1ccccc1 | inactive | 
63 | CCn1cc(NC(=O)Nc2ccc(OC)c(OC)c2)c(C(N)=O)n1 | inactive | 
64 | CCC1CCCCN1C(=S)NC(=O)c1ccco1 (stereo unspecified) | inactive | 
65 | COc1ccc(NC(=O)NC(C)c2c(-n3cccc3)sc(C)c2C)cc1OC (stereo unspecified) | 20.6 µM (active) | 
66 | COc1cc(C)cc(CN2CCC(Cc3ccccc3)CC2)c1O | inactive | 
67 | CC1=CC(C)(C)N(C(=O)CSc2nccn2C)c2cc(C)ccc21 | inactive | 
68 | CC1=C(c2ccc(C)c(C)c2)S(=O)(=O)NC1=NCc1ccccc1Cl | 23.1 µM (active) | 
69 | Cc1cc(C(=O)OCC(=O)Nc2nccs2)c2ccccc2n1 | inactive | 
70 | CC(=O)NCC(=O)NC1CCCc2c1cnn2-c1ccccc1F (stereo unspecified) | inactive | 
71 | CC(=O)c1cccc(NC(=O)c2cc(C)nn2-c2ccccc2)c1 | inactive | 
72 | CC(=O)Nc1ccc(NC(=O)C2CCCN(S(=O)(=O)c3ccc4c(c3)CCCC(=O)N4)C2)cc1 (stereo unspecified) | inactive | 

Row | SMILES | Potency | activity change, negative = inhibition
73 | COc1ccc(-c2cn3c(n2)sc2cc(C(=O)Nc4ccc(F)cc4)ccc23)cc1 | inactive | 
74 | CCC1(C)Cc2c(sc3nc(SC)[nH]c(=O)c23)CO1 (stereo unspecified) | inactive | 
75 | CCOC(=O)c1c(-c2ccccc2)oc2cc(Br)c(O)c(C=O)c12 | 20.6 µM (active) | 
76 | COC(=O)c1c(NC(=O)CCCC(=O)O)sc2c1CCCCC2 | 5.17 µM (active) | 
77 | O=C(c1ccc(F)cc1)N1CCCC(c2nc(-c3cccs3)no2)C1 (stereo unspecified) | inactive | 
78 | O=C(C1CCCN(S(=O)(=O)c2ccccc2)C1)N1CCN(c2ccc(F)cc2)CC1 (stereo unspecified) | 23.1 µM (active) | 
79 | NC(=O)c1ncn([C@@H]2O[C@H](CNCc3cnc(N4CCOCC4)s3)[C@@H](O)[C@H]2O)n1 | inactive | 
80 | NS(=O)(=O)c1ccc(CCNC(=O)CNC(=O)Cc2ccccc2)cc1 | inactive | 
81 | CCOc1ccc2nc(NC(=O)c3cc([N+](=O)[O-])ccc3N3CCOCC3)sc2c1 | inactive | 
82 | CC(=O)OCC(COC(C)=O)OC(C)=O | inactive | 
83 | COc1cccc2c(C)c(C(=O)O)[nH]c12 | 20.6 µM (active) | 
84 | O=C(C[C@H]1C[C@H](C(=O)N2CCOCC2)[C@@]2(CCC3CCCC3)c3[nH]c4ccc(Cl)cc4c3CCN2C1=O)NCc1ccco1 | 20.6 µM (active) | 
85 | NC(=O)C1(Nc2ccc(-c3ccccc3)cc2)CCCC1 | inactive | 
86 | Cc1ccccc1-n1c(SCC(=O)NCc2cccs2)nnc1-c1ccncc1 | inactive | 
87 | CCc1ccc(C2C(C(=O)Nc3ccccc3)=C(C)Nc3c(C(=O)Nc4ccc(C)cc4)cnn32)cc1 (stereo unspecified) | inactive | 
88 | COc1ccc(C(=O)Nc2c(Cl)cc(Cl)cc2C(=O)N2CCC(C)CC2)cc1 | inactive | 
89 | N/C(=N\OC(=O)Nc1ccc(Cl)c(Cl)c1)c1ncc(C(F)(F)F)cc1Cl | inactive | 
90 | COc1cc(NS(=O)(=O)c2ccc(NC(C)=O)cc2)cc(OC)c1 | 5.8 µM (active) | 
91 | CCOc1ccc(-c2cc3nc(C4CCN(C(=O)OC(C)(C)C)CC4)c(C(=O)Nc4cccc(CC)c4)cn3n2)cc1 | inactive | 
92 | CC1CC(C)CN(S(=O)(=O)c2ccc(C(=O)NN3CCOCC3)cc2)C1 (stereo unspecified) | inactive | 
93 | CCCn1c2ccccc2c2cnn(CC(=O)N(CC)c3cc(C)ccc3C)c(=O)c21 | inactive | 
94 | CN(C)c1ccc(-n2cccc2/C=C2/SC(=Nc3ccc(F)cc3)NC2=O)cc1 | inactive | 
95 | CCN(C(=O)c1sc2cc(OC)ccc2c1Cl)c1ccccc1 | inactive | 
96 | COc1cc(C2c3c(oc4ccccc4c3=O)C(=O)N2c2nc(C)c(C)s2)ccc1O (stereo unspecified) | inactive | 
